From PubChem BioAssay (NCI)
Where “and” joins values, the source holds several entries; their conditions need not be identical. Equal values may be shown once. Compounds without any hit were thinned out: in the full panel of roughly 83,000, 20% have a hit.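 Method: cells in 96-well plates; compound added at one concentration; 48 h incubation; percent growth measured; values under 10 scored active.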

Columns and labels:
Test in all cases: NCI-60 one-dose screen, 48 h (100 = growth as untreated, 0 = no growth, -100 = all killed)
HCT-15 colon = test system: HCT-15 colon
HT29 colon = test system: HT29 colon
SNB-75 CNS = test system: SNB-75 CNS
SNB-19 CNS = test system: SNB-19 CNS
U251 CNS = test system: U251 CNS
PC-3 prostate = test system: PC-3 prostate
SK-MEL-5 melanoma = test system: SK-MEL-5 melanoma
UACC-62 melanoma = test system: UACC-62 melanoma
LOX IMVI melanoma = test system: LOX IMVI melanoma
SK-MEL-28 melanoma = test system: SK-MEL-28 melanoma
SK-MEL-2 melanoma = test system: SK-MEL-2 melanoma
EKVX NSCLC = test system: EKVX NSCLC
SN12C renal = test system: SN12C renal
UO-31 renal = test system: UO-31 renal
TK-10 renal = test system: TK-10 renal
ACHN renal = test system: ACHN renal
CAKI-1 renal = test system: CAKI-1 renal
A498 renal = test system: A498 renal
CCRF-CEM leukemia = test system: CCRF-CEM leukemia
MOLT-4 leukemia = details: 10 µM unless noted

Measured: growth

O=[N+]([O-])c1ccc(-n2[nH]nnc2=S)cc1
inactive: HCT-15 colon; 10 µM unless noted 97.5% | HT29 colon; 10 µM unless noted 99.2% | SNB-75 CNS; 10 µM unless noted 89.1% | SNB-19 CNS; 10 µM unless noted 98.1% | U251 CNS; 10 µM unless noted 108% | PC-3 prostate; 10 µM unless noted 92% | SK-MEL-5 melanoma; 10 µM unless noted 122% | UACC-62 melanoma; 10 µM unless noted 94.6% | LOX IMVI melanoma; 10 µM unless noted 94.4% | SK-MEL-28 melanoma; 10 µM unless noted 106% | SK-MEL-2 melanoma; 10 µM unless noted 109% | EKVX NSCLC; 10 µM unless noted 101% | SN12C renal; 10 µM unless noted 94% | UO-31 renal; 10 µM unless noted 80.5% | TK-10 renal; 10 µM unless noted 116% | ACHN renal; 10 µM unless noted 102% | CAKI-1 renal; 10 µM unless noted 95.6% | A498 renal; 10 µM unless noted 95.1% | CCRF-CEM leukemia; 10 µM unless noted 106% | MOLT-4 leukemia 102%

O=C1NC(=O)C2(CCc3ccccc32)N1 (stereo not given)
inactive: HCT-15 colon; 10 µM unless noted 104% and 108% | HT29 colon; 10 µM unless noted 104% and 109% | SNB-75 CNS; 10 µM unless noted 96.2% and 94.1% | SNB-19 CNS; 10 µM unless noted 96.2% and 103% | U251 CNS; 10 µM unless noted 109% and 99% | PC-3 prostate; 10 µM unless noted 133% and 88.2% | SK-MEL-5 melanoma; 10 µM unless noted 99.4% and 108% | UACC-62 melanoma; 10 µM unless noted 100% and 96.7% | LOX IMVI melanoma; 10 µM unless noted 103% and 95.7% | SK-MEL-28 melanoma; 10 µM unless noted 123% | SK-MEL-2 melanoma; 10 µM unless noted 129% and 51.4% | EKVX NSCLC; 10 µM unless noted 103% and 99.9% | SN12C renal; 10 µM unless noted 104% and 95.1% | UO-31 renal; 10 µM unless noted 101% and 85.3% | TK-10 renal; 10 µM unless noted 105% and 99.5% | ACHN renal; 10 µM unless noted 111% and 96.7% | CAKI-1 renal; 10 µM unless noted 98.4% and 89.7% | A498 renal; 10 µM unless noted 94.4% | CCRF-CEM leukemia; 10 µM unless noted 118% and 94.2%

CNC(=O)c1cc(Oc2ccc(CC(=O)Nc3cc(C(C)(C)C)nn3C)cc2)ccn1
inactive: HCT-15 colon; 1 µM 92.7% | HCT-15 colon; 10 µM 83.1% | HCT-15 colon; 30 µM 70.5% | HT29 colon; 1 µM 90.7% | HT29 colon; 10 µM 94.1% | HT29 colon; 30 µM 86.5% | SNB-75 CNS; 1 µM 51.3% | SNB-75 CNS; 10 µM 68% | SNB-75 CNS; 30 µM 77.9% | SNB-19 CNS; 1 µM 71.4% | SNB-19 CNS; 10 µM 65.3% | SNB-19 CNS; 30 µM 81.3% | U251 CNS; 1 µM 86% | U251 CNS; 10 µM 84.5% | U251 CNS; 30 µM 90.3% | PC-3 prostate; 1 µM 77.9% | PC-3 prostate; 10 µM 77.1% | PC-3 prostate; 30 µM 85.5% | SK-MEL-5 melanoma; 1 µM 22.8% | SK-MEL-5 melanoma; 10 µM 30.8% | UACC-62 melanoma; 1 µM 62.2% | UACC-62 melanoma; 10 µM 42% | UACC-62 melanoma; 30 µM 56.3% | LOX IMVI melanoma; 1 µM 76.6% | LOX IMVI melanoma; 10 µM 48.9% | LOX IMVI melanoma; 30 µM 56.2% | SK-MEL-28 melanoma; 1 µM 81.7% | SK-MEL-28 melanoma; 10 µM 83.8% | SK-MEL-28 melanoma; 30 µM 89.9% | SK-MEL-2 melanoma; 1 µM 67.9% | SK-MEL-2 melanoma; 10 µM 55.6% | SK-MEL-2 melanoma; 30 µM 78.3% | EKVX NSCLC; 1 µM 73.5% | EKVX NSCLC; 10 µM 62% | EKVX NSCLC; 30 µM 49.2% | SN12C renal; 1 µM 72.8% | SN12C renal; 10 µM 78.6% | SN12C renal; 30 µM 87.1% | UO-31 renal; 1 µM 77.1% | UO-31 renal; 10 µM 93.2% | UO-31 renal; 30 µM 113% | TK-10 renal; 1 µM 95.2% | TK-10 renal; 10 µM 80.4% | TK-10 renal; 30 µM 103% | ACHN renal; 1 µM 67.7% | ACHN renal; 10 µM 67.8% | ACHN renal; 30 µM 73.4% | CAKI-1 renal; 1 µM 57.9% | CAKI-1 renal; 10 µM 61.3% | CAKI-1 renal; 30 µM 76.5% | A498 renal; 1 µM 69.3% | A498 renal; 10 µM 31.2% | A498 renal; 30 µM 54.8% | CCRF-CEM leukemia; 1 µM 73.3% | CCRF-CEM leukemia; 10 µM 66.1% | CCRF-CEM leukemia; 30 µM 62.9%
